CHX counter: counter-screen hit for Shiga toxin inhibitors, cycloheximide; cell reporter, cycloheximide protein synthesis inhibition counterscreen; max response, %; hit rate 12% among 300,000; AID 2314; in the data active means max response mostly above about 13%, no sharp cut-off; inactive means mostly below about 14%; further: read at 38.3 µM for the half of the compounds with a filed dose; 0% is about no effect
MARV entry inh: inhibitors of Marburg virus binding or cell entry. Marburg virus pseudotyped entry inhibition, cell reporter. Potency, µM (top dose mostly 37.8 µM), for the others: at the highest dose activity change, negative = inhibition, actives largely listed as inhibitors. hit rate 1.8% among 300,000. AID 540276; calls by dose curve; tested in HEK293 cells; further: potency means the concentration at half of the fitted maximal effect; on the % scale 0 is the no-effect control and ±100 the full control effect
Shiga toxin inh: blocks Shiga toxin action in Vero cells; Vero cells, Shiga toxin protein synthesis inhibition reporter; hit rate 9.2% among 290,000; inhibition, % at 38.7 µM; AID 2315; in the data active means inhibition mostly above about 28%, no sharp cut-off; inactive means mostly below about 43%; further: 0% is about no effect
Vaccinia mCherry: vaccinia inhibition (mCherry reporter); Vaccinia virus mCherry reporter infection, fluorescence; Potency, µM (titrated, usually from 36.5 µM), inactives show at the highest dose activity change, negative = inhibition, usual class: inhibitors; hit rate 0.63% among 310,000; AID 720579; calls by dose curve; tested in A549 cells; further: potency means the concentration at half of the fitted maximal effect; on the % scale 0 is the no-effect control and ±100 the full control effect; nearly all actives have a fitted effect of over 35% in size
VACV Venus inh: inhibitors of vaccinia virus (Venus reporter); Vaccinia virus Venus reporter expression, fluorescence; Potency, µM (doses to about 36.5 µM), for inactives: at the top dose activity change, negative = inhibition, usual class: inhibitors; hit rate 0.46% among 330,000; AID 720580; calls by dose curve; tested in A549 cells; further: potency means the concentration at half of the fitted maximal effect; on the % scale 0 is the no-effect control and ±100 the full control effect; nearly all actives have a fitted effect of over 30% in size
Lassa entry inh: inhibitors of Lassa virus binding or cell entry | Lassa virus pseudotype entry inhibition, cell reporter | Potency, µM (top dose mostly 37.9 µM), for inactives: top-dose activity change, negative = inhibition, hits mostly inhibitors | hit rate 1.2% among 300,000 | AID 540256; calls by dose curve; tested in HEK293 cells; further: potency means the concentration at half of the fitted maximal effect; on the % scale 0 is the no-effect control and ±100 the full control effect; nearly all actives have a fitted effect of over 50% in size
Active calls of the source: *; [ ] = remark or other dose. The full list was thinned out, with hits kept by preference.

Results for Cc1ccnc(NS(=O)(=O)c2cc(-c3cc(C)no3)ccc2C(C)C)c1 ?
CHX counter: 17*; Shiga toxin inh: 28*

What do the screens show for `Cc1ccccc1Nc1nnc(SCC2CCCCO2)s1` (stereo unspecified)?
CHX counter: 55*; MARV entry inh: inconclusive; Shiga toxin inh: 15*; Vaccinia mCherry: -7%; VACV Venus inh: -14%; Lassa entry inh: inconclusive

What do the screens show for `Nc1ncnc2c1ncn2CCc1ccccc1`?
CHX counter: 29*; MARV entry inh: inconclusive; Shiga toxin inh: 44*; Vaccinia mCherry: inactive; VACV Venus inh: -14%; Lassa entry inh: 2%[46.1 µM]

Results for COc1ccc(NC(=O)[C@@H](NC(=O)c2ccccc2)C(C)C)cc1S(=O)(=O)N1CCCCC1 ?
CHX counter: 1; MARV entry inh: 0.11µM*; Shiga toxin inh: 11; Vaccinia mCherry: inactive; VACV Venus inh: -15%; Lassa entry inh: -2%

Results for COC(=O)c1cccc(NC(=O)NC(=O)c2ccccc2Cl)c1 ?
CHX counter: 10; MARV entry inh: inconclusive; Shiga toxin inh: 35; Vaccinia mCherry: -22%; VACV Venus inh: -9%; Lassa entry inh: inconclusive

What do the screens show for `O=C(Nc1cccc2nsnc12)c1cccnc1`?
CHX counter: -2; MARV entry inh: inconclusive; Shiga toxin inh: -9; Vaccinia mCherry: -17%; VACV Venus inh: -5%; Lassa entry inh: -4%

How did Cc1ccc(C(C(=O)NCCc2ccccc2)N(C(=O)c2csnn2)C2CC2)cc1 (stereo unspecified) do in these assays?
CHX counter: -3; MARV entry inh: inconclusive; Shiga toxin inh: -9; Vaccinia mCherry: -22%; VACV Venus inh: -10%; Lassa entry inh: inconclusive

How did Cc1ccc(C(=O)Nc2c(-c3ccccc3)nc3ccccn23)cc1 do in these assays?
MARV entry inh: -3%[46.1 µM]; Vaccinia mCherry: -12%; VACV Venus inh: -4%; Lassa entry inh: -8%[46.1 µM]

How did CCN(CC)C(=O)[C@H]1C[C@H](CC(=O)NCC23CC4CC(CC(C4)C2)C3)C(=O)N2CCc3c([nH]c4cc(-c5ccco5)ccc34)[C@]12C do in these assays?
Vaccinia mCherry: inconclusive; VACV Venus inh: 11µM*

Results for CN(C)CCNC(=O)c1cccc2nc3c(ccc4ccccc43)nc12 ?
MARV entry inh: inconclusive; Vaccinia mCherry: inconclusive; VACV Venus inh: 11µM*; Lassa entry inh: inconclusive

What do the screens show for `Cc1ccc(C(=O)Nc2ccc3c(c2)OCCO3)cc1`?
CHX counter: 15; MARV entry inh: inconclusive; Shiga toxin inh: 47*; Vaccinia mCherry: -7%; VACV Venus inh: -25%; Lassa entry inh: 2.8µM*

How did CN(CCN1CCOCC1)Cc1nc(-c2ccccc2)no1 do in these assays?
CHX counter: 12*; Shiga toxin inh: 14

How did COC(=O)c1ccc(NC(=O)CCc2c(C)nn(-c3ccc(N4CCCCC4)nn3)c2C)cc1 do in these assays?
Vaccinia mCherry: -7%; VACV Venus inh: -6%; Lassa entry inh: 27%[46.1 µM]

How did Cc1ccc(/C([O-])=C(/C(=S)NCc2ccco2)[n+]2ccccc2)cc1 do in these assays?
CHX counter: -1; Shiga toxin inh: -12

Results for COc1ccc(/C=C2/CCc3ccccc3C2=O)cc1OC ?
CHX counter: 74*; MARV entry inh: -22%; Shiga toxin inh: 74*; Vaccinia mCherry: -27%; VACV Venus inh: inconclusive; Lassa entry inh: inconclusive

How did Cc1ccc(-c2nnc(NCCCO)c3ccccc23)cc1 do in these assays?
CHX counter: -2; Shiga toxin inh: 18

How did CCCCn1c(CCC(=O)O)nc2cc(S(=O)(=O)N3CCCC3)ccc21 do in these assays?
MARV entry inh: -1%; Vaccinia mCherry: inactive; VACV Venus inh: -16%; Lassa entry inh: -1%

What do the screens show for `CC(C)(C)NC(=O)NC(=O)COc1ccccc1C#N`?
CHX counter: 66*; MARV entry inh: inconclusive; Shiga toxin inh: active; Lassa entry inh: -16%

What do the screens show for `CCN(CC)CCn1c2c(c(SCC(=O)Nc3ccc4c(c3)OCCO4)nc1=O)CCCC2`?
MARV entry inh: inconclusive; Vaccinia mCherry: -27%; VACV Venus inh: -15%; Lassa entry inh: 0%

Results for COc1ccc(-n2nc3cc(C)c(NC(C)=O)cc3n2)cc1 ?
CHX counter: 32*; MARV entry inh: inconclusive; Shiga toxin inh: 140*; Vaccinia mCherry: inactive; VACV Venus inh: -13%; Lassa entry inh: inconclusive

Screens as filed in PubChem BioAssay.
